# Hits are enriched below; roughly 5.9% of the tested compounds scored in any of these assays.
# HSF1 inh: HSF1 inhibition. AID 2098. NIH3T3-HGL HSE-luciferase, MG132-induced, luminescence 8 h; hits give low values. 0.77% of 300,000 active. activity change, negative = inhibition, % at 7.5 µM (by protocol);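 active = more than half of replicate wells show activity change below -50%, luminescence cut by over half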;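 note: luciferase reports HSF-1 transcriptional activity via heat shock element; 0% = median of DMSO wells and -100% = zero luminescence signal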
# GAA850 FXN act: increases GAA850 frataxin promoter reporter activity. HEK293 lucGAA850 FXN promoter luciferase reporter, 24 h; percent of 10 µM SAHA response. 0.56% of 360,000 active. activation, % at 6 µM;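 active = activation above the average of all compounds screened plus 3 SD, cutoff fixed separately per campaign, cut at about 7.5% in these data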;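 note: 0% = DMSO wells and 100% = 10 µM SAHA wells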
# NR0B1 inh: NR0B1 (DAX1) inhibition; P51843; HEK293 Gal4-DAX1 luciferase reporter, luminescence; inhibition, % at 6.75 µM; 0.99% of 340,000 active; AID 504766;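 active = inhibition above the mean over all tested compounds plus 3 SD, cut at about 4.2% in these data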;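 note: 0% = DAX1-transfected cells with DMSO and 100% = empty-vector control cells with DMSO; inhibition shows as a rise in luminescence from relieved DAX1 repression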
# Target sequence (P51843 207-470 limits assumed): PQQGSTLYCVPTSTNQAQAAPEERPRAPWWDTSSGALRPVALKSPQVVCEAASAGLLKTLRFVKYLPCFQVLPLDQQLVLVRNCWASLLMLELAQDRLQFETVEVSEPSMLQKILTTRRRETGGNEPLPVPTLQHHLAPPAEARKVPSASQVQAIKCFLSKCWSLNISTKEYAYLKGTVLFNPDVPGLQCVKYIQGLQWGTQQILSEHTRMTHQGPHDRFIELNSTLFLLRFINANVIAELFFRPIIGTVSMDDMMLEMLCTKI
# HSF1 activator: increases HSF-1 driven luciferase reporter signal | NIH3T3-HGL HSF-1 luciferase reporter, MG132, 8 h; 100% = twice DMSO control signal | activation, % at 9 µM | 1.7% of 300,000 active | AID 504408;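 active = mean replicate activation of at least 50% with a set share of replicates each reaching 50%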;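 note: 0% = median of the neutral control wells and 100% = twice that signal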
# HSP90 inh: HSP90 refolding inhibition in rabbit reticulocyte lysate | luciferase refolding luminescence, 3 h | inhibition, % at 5.6 µM | 0.91% of 290,000 active | AID 1789;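 active = inhibition above the screen-wide mean plus 3 SD, computed separately per campaign, cut at about 16% in these data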;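 note: 0% = DMSO wells and 100% = 60 µM geldanamycin wells; inhibitors lower the luminescence because luciferase stays unfolded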
# AHR act: activates the human aryl hydrocarbon receptor | 2.5% of 320,000 active | P35869 | AHR-responsive luciferase reporter cells, luminescence | AID 2796 | activation, % at 5 µM; in the data active = activation above about 47%;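 note: 0% = vehicle wells and 100% = reference agonist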
# The depositor's hits bear a star; . = not tested or not shown.
SMILES,HSF1 inh,GAA850 FXN act,NR0B1 inh,HSF1 activator,HSP90 inh,AHR act
Cc1nn(-c2ccccc2)c(Cl)c1/C=N/Nc1nncc(=O)[nH]1,0,3,2,-3,1,9
FC(F)(F)c1cccc(OCc2noc(-c3ccsc3)n2)c1,-3,3,5.5*,8,0,-2
CCNC(=S)N/N=C/c1ccc(-c2ccccc2)o1,49,5,0,81*,1,24
O=C(NC(=S)Nc1ccc(Br)cc1)C1CCC1,10,4,0,3,2,0
CC(=O)Nc1ccc(NC2=CC(=O)c3ccccc3C2=O)cc1,32,4,1,77*,10,26
Cc1ccc(C(=O)Cc2nc3ccccc3[nH]2)cc1,25,4,0,32,1,3
CC(C)CNS(=O)(=O)c1ccc(CCC(=O)Nc2ccc3c(c2)OCO3)cc1,2,-1,-1,-18,17*,7
CNC(=O)c1ccc(NC(=O)CCNC(=O)Nc2ccccc2)cc1,.,0,-1,.,.,.
Cc1ccccc1-c1ccc(/C=C2/SC(N3CCOCC3)=NC2=O)o1,8,-1,5.4*,3,-3,28
COc1ccc(C(=O)NCCSc2ccccc2)cc1,20,0,-1,43,14,6
CCOc1ccccc1C(=O)Nc1ccc2c(c1)C(=O)NC2=O,0,1,2,2,-5,47*
CCOC(=O)c1nn(-c2ccc(C)cc2)cc1C(=O)c1ccccc1,39,4,3,59*,3,1
CC1CCCN(C(=O)CN2C(=O)NC(C)(c3ccc4ccccc4c3)C2=O)C1 (stereo not given),.,-1,-1,.,.,0
O=C(Nc1ncc2c(n1)-c1ccccc1CC2)C1CC1,2,1,1,-8,2,76*
Cc1nc(C2COc3ccccc3O2)sc1C(=O)O (stereo not given),6,2,5.5*,10,4,-3
CNC(=S)N/N=C/c1ccccc1Cl,-3,-1,1,-8,-2,60*
NCCSc1c(-c2ccc(Cl)cc2)[nH]c2ccccc12,-2,-1,3,-7,3,48*
CN1CC(=O)N(CC(=O)Nc2cccc(S(=O)(=O)N3CCOCC3)c2)C1=O,3,2,0,31,4,1
CCn1ncc(Br)c1C(=O)Nc1cc(C)on1,-2,0,0,-5,1,.
O=C(/C=C/c1cccs1)Nc1cccnc1,19,4,-1,32,2,56*
N#CCCN(C(=O)COC(=O)c1ccc(S(=O)(=O)N2CCCC2)cc1)c1cccc(Cl)c1,.,-1,0,.,.,-2
N#Cc1c(NC(=O)/C=C/C(=O)O)sc2c1CCN(Cc1ccccc1)C2,16,0,-1,59*,1,3
Cn1cc([N+](=O)[O-])c(C(=O)N/N=C/c2ccncc2)n1,-1,-2,0,-12,-2,12
Cc1ccnc(N2C(=O)c3cccc4c([N+](=O)[O-])ccc(c34)C2=O)c1,-9,-2,-1,-22,-2,-5
COC(=O)[C@]1(Cc2ccccc2)N[C@H](CN(C)C(=O)Nc2ccc(C)cc2)[C@@H]2C(=O)N(C)C(=O)[C@@H]21,.,-2,1,.,.,1
SMILES,HSF1 inh,GAA850 FXN act,NR0B1 inh,HSF1 activator,HSP90 inh,AHR act
COc1ccc(C=C(c2nc3ccccc3s2)c2nc3ccccc3s2)cc1O,124,-4,-3,132*,2,46
CC(=O)c1cccc(NC(=O)COC(=O)CCc2ccc(S(=O)(=O)N3CCOCC3)cc2)c1,-7,0,4.3*,-10,4,-1
Cc1ccc(S(=O)(=O)/N=C(/Nc2nc(C)cc(C)n2)N2CCOCC2)cc1,-1,-1,1,3,2,-4
CC(C)c1nc2ccccc2n1CC(O)COC1CCCCC1 (stereo not given),1,2,6.6*,3,-2,1
COc1ccc(NC(=O)c2sc(SC)nc2N)cc1,8,6,1,17,0,19
CCCCC(=O)Nc1nc(C)c(-c2csc(Nc3ccccc3OC)n2)s1,3,-2,-1,-3,3,77*
CCC1COCCS(=O)(=O)N1Cc1ccccc1C (stereo not given),-61*,-2,1,-69,-1,0
COC(=O)C1(C)NC(c2ccc(O)cc2)C2C(=O)N(c3ccccc3)C(=O)C21 (stereo not given),9,3,0,30,-2,0
COc1cccc(NC(=O)CSc2nc3n[nH]c(C)c3c(=N)n2-c2cccc(OC)c2)c1,7,-1,0,18,0,19
Cc1ccc(C(=O)Nc2cccc(-c3cnc4ccccc4n3)c2)cc1,-61*,1,0,-67,-1,9
COc1cnc(-c2ccccc2)nc1Oc1ccc(Cl)cc1C,9,-1,1,14,4,7
Cc1cc(NC(=O)C(=O)NCc2cccc(Cl)c2)no1,1,2,5.5*,-18,5,-1
COc1cccc(CNc2nc3cc(-c4ccc(F)cc4)sc3c(=O)n2C)c1,.,-1,.,.,.,.
COc1cc(CNC(=O)c2cc(-c3cc(Cl)ccc3OC)n[nH]2)cc(OC)c1,.,0,.,.,.,.
O=C(CSc1ncnc2ccccc12)c1cccs1,33,2,1,60*,0,25
Cc1cccc(NC(=S)/N=C(\N)Nc2nc(C)c3ccc(C)cc3n2)c1,11,-1,-1,37,11,57*
O=C(Nc1nnc(C2CCCCC2)s1)C1CC(=O)N(c2ccc(F)cc2)C1 (stereo not given),-3,-2,1,17,-4,0
CC(=O)/C(=N\Nc1ccc(Cl)cc1)Sc1nnc(-c2ccccc2)n1-c1ccccc1,-55*,1,-1,-62,-4,10
COc1ccc(-c2csc(NC(=O)/C(N=Nc3ccccc3)=C(\C)O)n2)cc1,-3,.,.,-6,-3,48*
O=S(=O)(c1ccccc1)N1CCN(C/C=C/c2ccccc2)CC1,11,1,0,27,6,1
COc1ccc(NCc2nnc(SCC(=O)Nc3cc(C(F)(F)F)ccc3Cl)o2)cc1,-60*,2,-1,-67,4,17
CCOC(=O)c1[nH]cnc1C(=O)Nc1cccc(OC)c1,-1,1,-1,-1,5,2
O=C(NCc1ccc(C(F)(F)F)cc1)C1CC(c2ccc(C(F)(F)F)cc2)=NO1 (stereo not given),-5,2,1,-1,.,1
COC(=O)CC1(c2ccccc2)C(=O)c2ccccc2C1=O,2,-1,1,-6,5,2
N#Cc1cccc(NC(=O)COC(=O)CCc2ccc(S(=O)(=O)N3CCOCC3)cc2)c1,.,2,0,.,.,11
O=C(COC(=O)c1cc(Cl)nc(Cl)c1)NC1CCCCCC1,.,-1,-1,.,.,-1
